Results filed as inconclusive are left out. A call without a number means that no potency is given here. The source made the active and inactive calls. The call rests on the fitted dose curve; in most records, active means well fitted cell-killing curve with a large enough effect; inconclusive means small, poorly fitted or top-dose-only effect, or effect the other way; inactive means flat fitted curve, though single readings scatter.
tested on: PA-1; experiment: Primary qHTS to identify gynecologic anti-cancer compounds using libraries of approved drugs and bioactive compounds (AID 1345084); details: Gynecologic cancer cell panel viability, ATPlite luminescence, 48 h; series mostly up to 57.5 µM; further: nearly all actives have a fitted effect of over 55% in size
Method in brief: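 48 h compound exposure at 37 C, 5% CO2; five-point qHTS. ATPlite luminescence readout of cell ATP.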
Potency means the concentration at half of the fitted maximal effect.

SMILES | Potency
Cc1c(N)c(=O)n(-c2ccccc2)n1C | inactive
C[N+]1(C)[C@@H]2CC(OC(=O)[C@H](CO)c3ccccc3)C[C@H]1[C@@H]1O[C@@H]12 (some centres undefined) | inactive
c1ccc2sc(SSc3nc4ccccc4s3)nc2c1 | inactive
COc1cc(NC(C)CCCN)c2ncccc2c1 (centres undefined) | inactive
CCCC(=O)OC[C@@H](OC(=O)CCC)[C@@H](OC(=O)CCC)[C@H](Cn1c2nc(=O)[nH]c(=O)c-2nc2cc(C)c(C)cc21)OC(=O)CCC | inactive
CC(=O)c1ccc(OCC(=O)N2CCCCC2)cc1 | inactive
CCOc1ccc2nc(S(N)(=O)=O)sc2c1 | inactive
CN(C)CCn1nnnc1SCC1=C(C(=O)O)N2C(=O)[C@@H](NC(=O)Cc3csc(N)n3)[C@H]2SC1 | inactive
CCCCCCCCCCCCCCCC(=O)OC(C)C | inactive
CCCCCCCCCCCCCCCCCC(=O)O | inactive
CNC(=O)c1c(I)c(NC(=O)CCCCC(=O)Nc2c(I)c(C(=O)O)c(I)c(C(=O)NC)c2I)c(I)c(C(=O)O)c1I | inactive
CCC1C(=O)OCC1Cc1cncn1C (centres undefined) | inactive
Nc1ccc(C(=O)O)c(O)c1 | inactive
[O-][n+]1ccccc1SSc1cccc[n+]1[O-] | 1260 nM (active)

Source: PubChem BioAssay (NCATS)
